Bioassay records: PubChem BioAssay, Broad Institute
An excerpt weighted towards active compounds, which were near 8.1% of everything screened.
Hedgehog inh = blocks Sonic Hedgehog signaling. Shh-LIGHT2 Gli-luciferase reporter, 30 h. inhibition, % (test concentration not listed). 22,000 tested, 2.1% active;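 active = mean inhibition across valid replicates above about 65%, limit read from the data; inconclusive = mean under the limit, yet half or more replicates past it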;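 also: pathway switched on by Shh-conditioned medium diluted 1 in 25 in low serum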
NOMO-1 viab = STK33 inhibitor candidate reducing NOMO-1 cell viability. inhibition, % (no concentration beside the values). NOMO-1 AML viability, CellTiter-Glo luminescence, 72 h. 37,000 tested, 7.5% active; in the data active = inhibition above about 80%; inconclusive = no clear call, values can overlap the other calls
MITF inh = MITF inhibition | TRPM1 promoter luciferase, luminescence, 24 h | inhibition, % (concentration not given with the values) | 37,000 tested, 0.28% active | AID 2240; in the data active = inhibition above about 85%; inconclusive = no clear call, values can overlap the other calls; inactive = below about 68%;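 also: human melanocyte line stably carrying TRPM1 promoter luciferase reporter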
* = called active by the depositor; u = inconclusive; x = no result given.

SMILES	Hedgehog inh	NOMO-1 viab	MITF inh
C[C@@H]1CN([C@@H](C)CO)C(=O)c2cc(NC(=O)Nc3ccc(C(F)(F)F)cc3)ccc2O[C@@H]1CN(C)Cc1ccc(Cl)c(Cl)c1	-7.9	107.6*	18.1
CS/C(Nc1cccc(Cl)c1Cl)=C(/C#N)C(=O)c1cccs1	-191.5	93.8*	-6.2
C[C@H]1CN([C@@H](C)CO)C(=O)c2cc(NS(=O)(=O)c3ccccc3)ccc2O[C@H]1CN(C)S(C)(=O)=O	21.6	39.1	-6.2
C[C@@H]1CN([C@H](C)CO)C(=O)c2cc(NC(=O)c3ccncc3)ccc2O[C@H]1CN(C)Cc1ccc(Cl)c(Cl)c1	x	48.2	-8.7
COc1cc(OC)cc(-c2nnc(SCC(=O)Nc3ccccc3)o2)c1	x	-23.1	-44.3
C[C@H](CO)N1C[C@H](C)[C@H](CN(C)Cc2ccc(C(=O)Nc3ccccc3N)cc2)Oc2ccc(NC(=O)CCC(F)(F)F)cc2CC1=O	x	140.9*	24.5
COc1cccc(C(=O)NC(c2ccc(C)cc2)c2cc(Cl)c3cccnc3c2O)c1 (centres undefined)	x	120.6*	63.5
C[C@@H]1CN([C@@H](C)CO)C(=O)c2cc(NC(=O)Cc3ccccc3)ccc2O[C@H]1CN(C)S(=O)(=O)c1cn(C)cn1	-6.3	-13.4	5.3
C[C@H]1CN([C@@H](C)CO)C(=O)c2cc(NC(=O)Cc3ccccc3)ccc2O[C@H]1CN(C)Cc1ccccc1	x	24.0	8.7
C[C@H](CO)N1C[C@H](C)[C@@H](CN(C)Cc2ccc(C(=O)Nc3ccccc3N)cc2)Oc2c(NS(=O)(=O)c3ccc(F)cc3)cccc2C1=O	x	42.8	15.1
Cc1ccc(S(=O)(=O)N(C)C[C@@H]2Oc3c(NC(=O)Nc4ccc(F)cc4)cccc3C(=O)N([C@@H](C)CO)C[C@H]2C)cc1	-0.1	1.2	-16.5
CN(CC(=O)Nc1ccccc1-c1ccccc1)S(=O)(=O)c1ccc(Br)cc1	x	29.0	11.5
C[C@H](CO)N1C[C@H](C)[C@H](CN(C)Cc2ccc(C(F)(F)F)cc2)Oc2c(NC(=O)C3CCCCC3)cccc2C1=O	-0.1	59.3	15.4
C[C@@H]1CN([C@H](C)CO)C(=O)c2cccc(NC(=O)C3CC3)c2O[C@H]1CN(C)S(=O)(=O)c1ccc(Cl)cc1	6.3	13.9	-2.2
C[C@H](CO)N1C[C@H](C)[C@@H](CN(C)C(=O)Nc2ccc(C(F)(F)F)cc2)Oc2ccc(NC(=O)Nc3ccc(F)cc3)cc2C1=O	-18.3	19.3	16.1
COc1ccc(NC(=O)Nc2ccc3c(c2)C(=O)N([C@@H](C)CO)C[C@@H](C)[C@H](CN(C)C(=O)NC2CCCCC2)O3)cc1	x	-3.5	15.5
Cc1ccc(N(CC(=O)Nc2c(C)n(C)n(-c3ccccc3)c2=O)S(C)(=O)=O)cc1Cl	x	8.7	-0.8
C=CC1(C)OCO/C1=C\C[N+](C)(C)C (centres undefined)	-28.6	-3.6	-4.9
CC(C)NC(=O)Nc1ccc2c(c1)C(=O)N([C@@H](C)CO)C[C@@H](C)[C@@H](CN(C)Cc1ccc(Oc3ccccc3)cc1)O2	24.0	34.0	-9.3
CN(CC(=O)Nc1ccc(C(F)(F)F)cc1)S(=O)(=O)c1ccc(Br)cc1	x	23.9	16.2
COc1ccc(CN(C)C[C@H]2Oc3c(NC(=O)Nc4ccc(F)cc4)cccc3C(=O)N([C@@H](C)CO)C[C@@H]2C)cc1	-3.0	55.8	7.6
CCCn1c(-c2ccc(F)cc2)n[nH]c1=O	7.7	-15.8	-6.2
C[C@H](CO)N1C[C@H](C)[C@H](CN(C)Cc2ccc(C(=O)Nc3ccccc3N)cc2)Oc2c(NS(C)(=O)=O)cccc2C1=O	x	52.2	3.3
Cc1ccc(-n2c(=O)c3c4c(sc3n3c(SCC(=O)c5ccc(F)cc5)nnc23)CCCC4)cc1	x	96.0*	-3.4
C[C@@H]1CN([C@@H](C)CO)C(=O)c2cccc(NC(=O)Nc3ccccc3)c2O[C@@H]1CN(C)Cc1ccc(C(F)(F)F)cc1	29.1	u	-7.1
SMILES	Hedgehog inh	NOMO-1 viab	MITF inh
CCOC(=O)c1c(CSc2nc(C)ccc2C#N)oc2ccc(OC(C)=O)cc12	99.8*	117.0*	66.3
COC(=O)c1sccc1NC(=O)COc1cccc(C)c1	x	7.3	-18.5
COc1ccc(NC(=O)Nc2cccc3c2O[C@@H](CN(C)Cc2ccc(C(F)(F)F)cc2)[C@H](C)CN([C@@H](C)CO)C3=O)cc1	20.1	98.2*	36.9
Cc1ccc(NC(=O)CN(c2ccc(Cl)c(C(F)(F)F)c2)S(C)(=O)=O)cc1	x	91.3*	-6.6
COc1ccc(S(=O)(=O)Nc2ccc3c(c2)C(=O)N([C@@H](C)CO)C[C@@H](C)[C@H](CN(C)Cc2ccc(-c4ccccc4)cc2)O3)cc1	15.4	122.2*	34.9
COc1ccc(S(=O)(=O)Nc2ccc3c(c2)C(=O)N([C@H](C)CO)C[C@@H](C)[C@@H](CN(C)Cc2ccc(Oc4ccccc4)cc2)O3)cc1	67.7*	110.6*	39.5
Cc1sc2nc3c4ccccc4c(NCc4ccccn4)nn3c(=O)c2c1C	x	u	-22.4
C[C@H]1CN([C@@H](C)CO)C(=O)c2cc(NC(=O)Nc3ccccc3)ccc2O[C@H]1CN(C)Cc1ccc2c(c1)OCO2	x	92.0*	-11.1
C=CC(C)(O)CC/C=C(\C)CCC(O)C(C)(C)O (centres undefined)	13.1	11.3	-17.0
CCCCC/C=C/C=C/C(O)CCCCCCCC(=O)O (centres undefined)	26.1	27.6	14.2
CNC[C@H]1Oc2c(NC(=O)Nc3ccc(C(F)(F)F)cc3)cccc2C(=O)N([C@@H](C)CO)C[C@@H]1C	-22.0	-6.1	-19.5
C[C@@H]1CN([C@@H](C)CO)C(=O)c2cccc(NS(=O)(=O)c3ccc(Cl)cc3)c2O[C@@H]1CN(C)C(=O)Nc1ccc(C(F)(F)F)cc1	-8.7	121.1*	88.2*
CCc1ccccc1NC(=O)C(C)n1cc([N+](=O)[O-])cn1 (centres undefined)	x	u	3.6
COc1cc(C(=O)NC2(C(F)(F)F)C(=O)N(CC3CCCO3)C3=C2C(=O)CC(C)(C)C3)cc(OC)c1OC (centres undefined)	x	4.3	-16.2
COC(=O)c1ccccc1NC(=O)CSc1nc2cc3ccccc3cc2[nH]1	x	4.8	29.1
C[C@@H]1CN([C@@H](C)CO)C(=O)c2cc(N(C)C)ccc2O[C@@H]1CN(C)Cc1ccc(C(=O)Nc2ccccc2N)cc1	x	110.4*	35.8
C[C@@H]1CN([C@H](C)CO)C(=O)c2cc(NS(=O)(=O)c3cccs3)ccc2O[C@@H]1CN(C)S(=O)(=O)c1ccccc1	-35.4	2.6	-0.2
OC[C@H]1O[C@@H](n2cnc3c(NCc4ccco4)ncnc32)[C@H](O)[C@@H]1O	97.8*	107.7*	-5.3
Cc1sc2nc3c4ccccc4c(NCCO)nn3c(=O)c2c1C	x	-11.0	11.9
Cc1cc(C)c(S(=O)(=O)N(C)CC(=O)Nc2ccc(F)c(Cl)c2)c(C)c1	x	27.6	32.8
C[C@@H]1CN([C@H](C)CO)C(=O)c2cc(NC(=O)Nc3ccccc3)ccc2O[C@H]1CN(C)Cc1ccc(C(F)(F)F)cc1	22.9	99.4*	32.5
CC(C)NC(=O)Nc1ccc2c(c1)C(=O)N([C@H](C)CO)C[C@@H](C)[C@H](CN(C)S(=O)(=O)c1cn(C)cn1)O2	-25.6	6.5	-4.1
C[C@H]1CN([C@@H](C)CO)C(=O)c2cc(NC(=O)Nc3ccc4c(c3)OCO4)ccc2O[C@H]1CN(C)Cc1ccncc1	x	94.6*	-2.9
